HEK293 tox = cytotoxic compounds in HEK 293 cells; hit rate 6.6% among 94,000; Potency, µM (top dose mostly 115 µM), usual class: inhibitors; HEK 293 viability, ATP luminescence (CellTiter-Glo), 48-72 h; also: nearly all actives have a fitted effect of over 60% in size
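Viability of HEK 293 cells, plated at 250 cells/well, was judged by cellular ATP after compound treatment for 48 or 72 hr. Luminescence was imaged 10 min after CellTiter-Glo addition at room temperature.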
hNpr1 antagonist = blocks ANP-stimulated signaling of human Npr1 receptor. Potency, µM (top dose mostly 46.3 µM), actives largely listed as inhibitors. hit rate 1.6% among 76,000. P16066. HEK293 hNpr1 GloSensor cGMP, ANP-stimulated luminescence; calls by dose curve; also: nearly all actives have a fitted effect of over 60% in size
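HEK293 cells stably expressing human Npr1 and cGMP GloSensor pGS-40F, loaded 2 h with 2% GloSensor reagent, given compound 30 min at room temperature. Luminescence read before and 20 min after 0.1 nM hNppA.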
GPT2 inhibitor = GPT2 alanine aminotransferase inhibition; Potency, µM (highest dose often 57.7 µM), hits mostly inhibitors; hit rate 0.25% among 100,000; Q8TD30; Recombinant GPT2, coupled pyruvate oxidase/HRP Amplex Red fluorescence; AID 1671188; also: nearly all actives have a fitted effect of over 60% in size
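Inhibition is scored from Amplex Red fluorescence generated when pyruvate oxidase and HRP act on pyruvate released by GPT2. Reactions contain 10ng/uL enzyme, 250uM a-KG and 2mM L-alanine and run 30 min at room temperature.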
NIH3T3 tox = cytotoxic compounds in NIH 3T3 cells; AID 1345082; NIH 3T3 viability, CellTiter-Glo ATP luminescence, 48-72 h; Potency, µM (highest dose often 96.7 µM), actives largely listed as inhibitors; hit rate 4.3% among 94,000; also: nearly all actives have a fitted effect of over 55% in size
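NIH 3T3 cells at 400 cells/well received 23 nL of compound by pintool and were incubated 48 or 72 h at 37 °C. Viability was read as ATP-coupled CellTiter-Glo luminescence.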
FLuc inh = inhibitors of firefly (Photinus pyralis) luciferase | purified P. pyralis luciferase, luminescence, biochemical | hit rate 2.5% among 76,000 | Potency, µM (highest dose often 115 µM), usual class: inhibitors | P08659 | AID 1347043; also: nearly all actives have a fitted effect of over 65% in size
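Biochemical qHTS: compound (6-point titration) added to 10uM D-luciferin plus 10uM ATP in Tris acetate pH 7.5 buffer with Mg, Tween-20 and BSA, then purified enzyme at 10nM; light output imaged.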
NPR1 antag cnf = confirmation of human Npr1 natriuretic peptide receptor antagonists | shares compounds with hNpr1 antagonist | HEK293 hNpr1 cGMP GloSensor luminescence, ANP-stimulated | Potency, µM (top dose mostly 57.6 µM), usual class: inhibitors | hit rate 76% among 1,400; calls by dose curve; also: nearly all actives have a fitted effect of over 70% in size
NPR2 antag = antagonizes human Npr2, subtype selectivity check; Potency, µM (titrated, usually from 57.6 µM), hits mostly inhibitors; HEK293 hNpr2 GloSensor cGMP luminescence, CNP-stimulated; hit rate 67% among 1,400; shares compounds with hNpr1 antagonist; calls by dose curve; also: nearly all actives have a fitted effect of over 70% in size
Target sequence (P20594 whole entry, looked up): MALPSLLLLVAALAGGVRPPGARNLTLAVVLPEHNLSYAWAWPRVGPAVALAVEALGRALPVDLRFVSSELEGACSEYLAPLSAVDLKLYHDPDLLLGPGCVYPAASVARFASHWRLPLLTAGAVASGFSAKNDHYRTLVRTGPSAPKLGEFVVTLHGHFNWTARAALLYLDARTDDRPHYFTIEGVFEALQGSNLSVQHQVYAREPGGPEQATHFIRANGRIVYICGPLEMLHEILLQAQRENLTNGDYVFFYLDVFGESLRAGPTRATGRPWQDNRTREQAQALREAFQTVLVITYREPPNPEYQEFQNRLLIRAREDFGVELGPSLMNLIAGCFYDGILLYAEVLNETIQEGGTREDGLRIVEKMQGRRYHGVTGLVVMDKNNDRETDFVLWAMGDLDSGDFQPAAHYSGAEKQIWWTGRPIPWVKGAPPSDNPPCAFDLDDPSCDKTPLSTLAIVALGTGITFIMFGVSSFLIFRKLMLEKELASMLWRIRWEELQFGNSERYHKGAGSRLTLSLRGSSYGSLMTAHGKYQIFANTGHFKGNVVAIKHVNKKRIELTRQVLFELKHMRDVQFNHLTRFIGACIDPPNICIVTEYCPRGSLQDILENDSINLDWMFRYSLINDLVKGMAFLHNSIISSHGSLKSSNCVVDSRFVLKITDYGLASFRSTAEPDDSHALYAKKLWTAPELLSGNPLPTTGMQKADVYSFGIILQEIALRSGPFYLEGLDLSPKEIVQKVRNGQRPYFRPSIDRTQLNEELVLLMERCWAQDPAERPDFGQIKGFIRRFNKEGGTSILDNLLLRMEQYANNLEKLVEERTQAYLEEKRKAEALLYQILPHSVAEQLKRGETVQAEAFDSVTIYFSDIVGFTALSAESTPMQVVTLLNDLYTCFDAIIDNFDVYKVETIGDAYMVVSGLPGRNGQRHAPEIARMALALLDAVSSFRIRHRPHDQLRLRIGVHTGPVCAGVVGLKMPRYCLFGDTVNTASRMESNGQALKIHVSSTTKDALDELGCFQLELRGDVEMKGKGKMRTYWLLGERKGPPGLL
FLuc counter = FLuc enzyme inhibition, Npr1 counter-screen; shares compounds with hNpr1 antagonist; purified FLuc enzyme, luminescence, Km substrate; Potency, µM (doses to about 57.6 µM), most hits filed as inhibitors; hit rate 0.7% among 1,400
GloSensor cGMP = reduces cGMP signal in GloSensor control cells | shares compounds with hNpr1 antagonist | HEK293 GloSensor cGMP, SNP-stimulated, luminescence | Potency, µM (doses to about 57.6 µM), usual class: inhibitors | hit rate 69% among 1,400; calls by dose curve; also: nearly all actives have a fitted effect of over 70% in size
Of the large screens only hits and unclear results are named; the others gave an inactive call (follow-up assays come after a bar, where shown). Hits are enriched below; roughly 10% of the tested compounds scored in any of these assays. Unless noted, calls follow the shape of the dose curve; as a rule, active = well fitted curve in the direction sought with a large enough effect; inconclusive = small, poorly fitted or top-dose-only effect, or another doubt; inactive = no such curve, though single readings can be large; an effect the other way counts as inactive or inconclusive.

Cc1ccc(C(=O)N2CCC3(CC2)N=C(c2ccc(Br)cc2)NO3)cc1	HEK293 tox inconclusive, hNpr1 antagonist 16µM | NPR1 antag cnf 22µM | NPR2 antag 19µM | FLuc counter inactive | GloSensor cGMP 19µM
Cc1cccc(-c2cnc3[nH]cc(CC(=O)N4CCOCC4)c3c2)c1	HEK293 tox inconclusive, hNpr1 antagonist 13µM, NIH3T3 tox inconclusive | NPR1 antag cnf 13µM | NPR2 antag 25µM | FLuc counter inactive | GloSensor cGMP 9.9µM
O=C1CC(c2ccccc2)N(C(=O)C2CC2)CCCN(C(=O)C2CCCCC2)CCN1 (centres undefined)	none
COc1cc(CN2CCC(C)(c3noc(C4CCOCC4)n3)CC2)cc(OC)c1	hNpr1 antagonist inconclusive, GPT2 inhibitor inconclusive | NPR1 antag cnf inconclusive | NPR2 antag inconclusive | FLuc counter inactive | GloSensor cGMP inactive
Cc1ccc(OCC(=O)N2CCCC(c3nn(C)c(=O)n3C(C)C)C2)cc1 (centres undefined)	HEK293 tox inconclusive, hNpr1 antagonist 14µM | NPR1 antag cnf 24µM | NPR2 antag inconclusive | FLuc counter inactive | GloSensor cGMP 24µM
CC1=NS(=O)(=O)N(C)C=C1C(=O)OCc1noc(-c2ccccc2F)n1	hNpr1 antagonist 11µM, NIH3T3 tox inconclusive | NPR1 antag cnf 19µM | NPR2 antag 17µM | FLuc counter inactive | GloSensor cGMP 14µM
O=C(NC1CCN(c2cc(-c3ccc(F)cc3)[nH]n2)C1)c1cccc(Cl)c1 (centres undefined)	HEK293 tox inconclusive, GPT2 inhibitor inconclusive, NIH3T3 tox inconclusive
CN1C[C@H](O)C[C@H]1c1nnc2n1CCN(Cc1ccc(F)c(F)c1)C2	none
Cn1ncc2c(C(=O)NCc3cccc(Cl)c3)cc(-c3ccccc3)nc21	none (no result: hNpr1 antagonist, FLuc inh)
COCCOC1CCOC2(CCN(C(=O)c3cccc(F)c3)CC2)C1 (centres undefined)	none
Cc1cc(C)cc(NC(=O)Cn2c(N3CCC(C)CC3)nc(C)cc2=O)c1	HEK293 tox inconclusive, hNpr1 antagonist inconclusive, NIH3T3 tox inconclusive
CCn1nc(C)c(CNC(=O)c2ccc(N3CC4CC(C3)[C@H]3CCCC(=O)N3C4)nc2)c1C (some centres undefined)	none
CCCc1nc(NCc2nc(Cc3cccs3)no2)c2cnn(C)c2n1	HEK293 tox 45µM, hNpr1 antagonist 13µM, NIH3T3 tox inconclusive | NPR1 antag cnf 22µM | NPR2 antag 22µM | FLuc counter inactive | GloSensor cGMP 22µM
CC(C)N1CCC(OCCCNC(=O)C2CCN(c3cnn(C)c(=O)c3)C2)CC1 (centres undefined)	none
CCN(Cc1ccccc1)C(=O)CCC1CCN(S(=O)(=O)c2ccccc2)CC1	HEK293 tox inconclusive, NIH3T3 tox 28µM | NPR1 antag cnf inconclusive | NPR2 antag inactive | FLuc counter inactive | GloSensor cGMP inactive
COc1ccc(NC(=O)c2ccc3c(c2)NC(C)(CNc2ccccc2)CO3)cn1 (centres undefined)	HEK293 tox 45µM, hNpr1 antagonist 35µM, NIH3T3 tox inconclusive | NPR1 antag cnf 40µM | NPR2 antag inconclusive | FLuc counter inactive | GloSensor cGMP inconclusive
C[S+](=O)([O-])CCn1ncc2cc(OCC3CCN(C(=O)OC4CCCC4)CC3)ccc21	HEK293 tox inconclusive, hNpr1 antagonist 10µM, NIH3T3 tox inconclusive | NPR1 antag cnf 11µM | NPR2 antag 11µM | FLuc counter inactive | GloSensor cGMP 9.7µM
COc1ccc(CN2CCOC[C@H]2c2ncc(-c3cccc(F)c3)[nH]2)cc1	HEK293 tox inconclusive, NIH3T3 tox inconclusive
CCOc1ccccc1C(=O)N1CCc2[nH]nc(-c3ccc(F)c(F)c3)c2C1	HEK293 tox inconclusive, hNpr1 antagonist inconclusive, GPT2 inhibitor inconclusive, NIH3T3 tox inconclusive | NPR1 antag cnf inconclusive | NPR2 antag inconclusive | FLuc counter inactive | GloSensor cGMP inconclusive
CC1=NS(=O)(=O)N(C)C=C1C(=O)OCc1nc(-c2cccs2)no1	hNpr1 antagonist inconclusive | NPR1 antag cnf 24µM | NPR2 antag inconclusive | FLuc counter inactive | GloSensor cGMP 22µM
O=C1Nc2ccccc2CC12CCCN2Cc1ccc(Cl)cc1 (centres undefined)	HEK293 tox inconclusive (no result: hNpr1 antagonist, FLuc inh)
O=C1COc2ccc(NCCOc3ccccc3)nc2CN1Cc1ccccc1F	HEK293 tox inconclusive, hNpr1 antagonist 22µM, NIH3T3 tox inconclusive | NPR1 antag cnf 31µM | NPR2 antag 35µM | FLuc counter inactive | GloSensor cGMP 31µM
CC1(CNc2ccccc2)COc2ccc(C(=O)NCCN3CCOCC3)cc2N1 (centres undefined)	HEK293 tox inconclusive
O=C(c1ccccc1)N1CCN(C(=O)c2nnn3c2COC(c2ccccc2)C3)CC1 (centres undefined)	none
Cc1cc(C[C@@H]2COC[C@@H]2NC(=O)c2cnn3ccccc23)on1	none
CCC(=O)Nc1cc(-c2ccncc2)nn1-c1ccccc1	NIH3T3 tox inconclusive (no result: hNpr1 antagonist, FLuc inh)
O=C1CCC2(CCCN(c3nc4ccccc4s3)C2)CN1Cc1cccnc1 (centres undefined)	GPT2 inhibitor inconclusive
COc1ccc(C2Cn3nnc(-c4noc(C5CCCCC5)n4)c3CO2)cc1 (centres undefined)	none | NPR1 antag cnf inconclusive | NPR2 antag inconclusive | FLuc counter inactive | GloSensor cGMP inactive
O=C(C1CC1)N1CCC(c2noc(-c3cccnc3)n2)C1 (centres undefined)	none
Cc1nn2c(c1-c1ccccc1-c1ccccc1)N(Cc1ccc(O)cc1)CCC2	HEK293 tox 7.9µM, hNpr1 antagonist 3.5µM, NIH3T3 tox 8.9µM | NPR1 antag cnf 2.8µM | NPR2 antag 5µM | FLuc counter inactive | GloSensor cGMP 3.5µM
CC(C)(C)c1coc([C@@H]2COCCN2Cc2cccc(C#N)c2)n1	HEK293 tox inconclusive
c1ccc(CCCN2CC[C@H](c3nc4ccccc4[nH]3)C2)cc1	HEK293 tox inconclusive, NIH3T3 tox inconclusive, FLuc inh inconclusive
CCc1[nH]nc(C(=O)N(Cc2cccnc2)CC2CCN(C3CCCC3)CC2)c1C	none

Source: PubChem BioAssay (National Center for Advancing Translational Sciences (NCATS))
